Results taken from ChEMBL document CHEMBL3988442, “University of Dundee, Small-Polar-MMV Screening Library” (2021).
Hit rate of the full screen: of about 85,000 compounds, about 440 (0.52%) showed an effect of 50% or more. What follows is part of a selection rich in strong results, with near analogues and random picks from the rest.

Experiment: In vitro enzyme assay to detect hydrolysis of chlorophenol red-beta-D-[…] directly proportional to the number of Toxoplasma stably expressing beta-galactosidase
Format: functional, organism-based, Toxoplasma gondii
Parameters: scale not given: in the data most compounds retested in dose-response had high values

Compound | Percent Effect (50 µM) | Percent Effect (10 µM)
NCc1ccc(CN2CCCC2=O)cc1 | -14.5% | 
CC(C(=O)N1CCCC1)N1CCN(c2nc[nH]n2)CC1 (stereo unspecified) | 16.6% | 
CCC(=O)N1CCN(c2nc(C)nc3c(C)nn(C)c23)CC1 |  | 56.36%
COC(=O)c1cn(CC(=O)Nc2cccc(F)c2)nn1 | -28.09% | 
Cc1cc(F)cc(S(=O)(=O)NCCN)c1 | -4.306% | 
O=C(Nc1ccccn1)NC1CCN(c2ccccc2OC(F)F)C1 (stereo unspecified) |  | 20.62%
CC(C)=CCN1CCN(CCO)CC1CCO (stereo unspecified) | 22.16% | 
CCCc1ccc(CN2CCC(NC(C)=O)C2)o1 (stereo unspecified) | 2.217% | 
COc1cccc(COCC(=O)N2CCCC(n3cncn3)C2)c1 (stereo unspecified) |  | 5.194%
COc1ccc(N2Cc3nc(N)ncc3C2=O)cc1Cl |  | -32.44%
CCNC(=O)NCc1ncoc1C | -6.658% | 
O=C(c1ccc(-c2ccc(O)nc2)s1)N1CCCCC1 |  | 53%
CCC(N)c1cccc(OC)n1 (stereo unspecified) | -11.92% | 
Nc1nc(O)cc(N2CCC(c3cc(Cc4ccccc4)n[nH]3)CC2)n1 |  | 2.428%
C[C@@H]1CN(C2CCN(c3ccccc3F)CC2)CC[C@]1(C)O |  | 72.85%
Cc1cc(N2CCOC(CN(C)CC(N)=O)C2)ccn1 (stereo unspecified) | 2.869% | 
O=C(c1cnc(-c2cccnc2)nc1)N1CCSCC1 |  | 1.887%
CCn1nc2c(cc1=O)CN(c1ncnc3ccsc13)CC2 |  | 76.59%
NCCC1CCN(C(=O)Nc2cc(F)cc(F)c2)CC1 | -1.616% | 
COCc1nc(CCN)no1 | -5.41% | 
CC1CCCN(Cn2nccc2-c2cccnc2)C1 (stereo unspecified) | 7.827% | 
COc1ccccc1Nc1nc2c(C)nn(C)c2c(=O)n1C |  | 9.981%
Cc1cc(C)c(C(=O)NC2CCCc3nc(N(C)C)ncc32)cc1C (stereo unspecified) |  | 19.3%
C1CC(C2CNC2)CO1 (stereo unspecified) | 5.994% | 
Cc1cc(F)ccc1N1CCC(N2C[C@@H](C)[C@@](C)(O)C2)CC1 |  | 24.01%

Compound | Percent Effect (50 µM) | Percent Effect (10 µM)
CN(C)[C@@H]1CN(C(=O)c2cccn2C)C[C@H]1CO | -4.756% | 
CC(C)C(=O)N1CC[C@H]2N(C)CC[C@@]2(C(=O)Nc2ccccc2)CC1 |  | -18.9%
COC[C@@H]1CCC[C@@]12CN(Cc1ccco1)CCO2.O=C(O)C(F)(F)F |  | -11.03%
O=C(CNC(=O)c1cccs1)c1ccccc1 | -23.7% | 
NCCOCC1CCCO1 (stereo unspecified) | -7.088% | 
CN(C)CC1CNCCO1 (stereo unspecified) | -14.23% | 
CC(CCO)CNS(=O)(=O)c1ccccc1F (stereo unspecified) | 13.76% | 
CC(C)N1CCC(c2n[nH]cc2-c2ccnc(N)c2)C1 (stereo unspecified) |  | 18.38%
CCN1CC2(CC1=O)CN(Cc1ccsc1)CCN(C(=O)C(C)C)C2.O=C(O)C(F)(F)F (stereo unspecified) |  | -7.478%
N[C@@H]1CCC[C@@H](Oc2ccc(F)cc2Oc2cccc(F)c2)[C@@H]1O |  | 2.748%
CC1CCCCN1CCNC(=O)c1ccccn1 (stereo unspecified) | 1.645% | 
CC(C)NC(=O)C1CN(C(=O)Cc2ccccc2)CC12CCOCC2 (stereo unspecified) |  | 0.09588%
O=C(N1CCC(Oc2ccncc2)C1)C1(c2cccc(F)c2)CC1 (stereo unspecified) |  | 4.06%
CCN1CCCN(C(=O)c2ccccc2COC)CC1 | 3.121% | 
Cc1cc(NCCO)nc(N2CCN(C)CC2)c1C#N |  | -10.98%
CCn1nc(C)c2ncnc(NCCCn3ccnc3)c21 |  | 9.36%
O[C@@H]1CN(Cc2ccccc2)C[C@@H]1O | 8.775% | 
Nc1cccnc1NCc1cccnc1 | 56.86% | 
CCc1ccc(CN(CCO)Cc2nccn2C)nc1 | 67.1% | 
O=C(CN1CCCC(c2ccn[nH]2)C1)Nc1nc2c(s1)CCC2 (stereo unspecified) |  | 42.36%
N#CC1CCCN(C(=O)c2cnc3ccccc3c2)C1 (stereo unspecified) | -3.341% | 
CC(Cc1ccco1)NS(=O)(=O)N1CCOCC1 (stereo unspecified) | 99.87% | 
c1coc(CN2CCn3c(CN4CCOCC4)nnc3C2)c1 |  | 4.961%
Cc1nc2ccc(C(=O)N3CC(O)C3)cc2nc1C | -4.584% | 
Cn1cc(NC(=O)CC2C=CCC2)cc(Br)c1=O (stereo unspecified) | -2.451% | 

Compound | Percent Effect (50 µM) | Percent Effect (10 µM)
CC(Cn1ccnc1)NC(=O)NCc1ccc2c(c1)OCCO2 (stereo unspecified) |  | -19.42%
CCOc1ncccc1C(=O)NCC1CCCN1CC (stereo unspecified) | -0.459% | 
O=C(COc1ccccc1)NCCn1ccnc1 | -5.476% | 
CN1Cc2ccccc2CC1=O | -6.86% | 
Cc1cc(CN)nc(N2CCCC2)n1 | -18.34% | 
Cc1n[nH]c(C)c1S(=O)(=O)N1CCC(N)CC1 | 2.469% | 
Cc1n[nH]c(C)c1C(NC(N)=O)c1ccccc1 (stereo unspecified) | 2.289% | 
Cc1ccc(C(=O)N2CCN(c3nccn3C)CC2)o1 | 58.26% | 
CCSc1cc(C(=O)N2CC[S+]([O-])CC2)ccn1 | 18.59% | 
O=C(CCC1CCCCC1)N1CC[S+]([O-])CC1 | -3.074% | 
CCn1ncnc1CN1CCCC2(C1)CN(C)C(=O)O2 (stereo unspecified) | -8.186% | 
N#Cc1cccc(CS(=O)(=O)NC(Cc2ccccc2)C(N)=O)c1 (stereo unspecified) |  | -7.673%
O=C(CCCc1cn[nH]c1)N1CCS(=O)(=O)CC1 | -1.399% | 
CC(C)c1nsc(NCC2=COCCO2)n1 | -1.035% | 
C(Cc1noc(C2CNC2)n1)OCC1CC1 | 84.88% | 
Cc1cn2c(n1)C(CNCc1cnn3ccccc13)CCC2 (stereo unspecified) |  | -1.725%
Cc1nn(C)cc1C(=O)N1CCOC2(CCCC2)C1 | 5.531% | 
CN(Cc1ccccn1)Cc1csnn1 | 13.21% | 
CC(NC(=O)c1ccncc1F)C(C)(C)CN(C)C (stereo unspecified) | -0.7264% | 
O=c1cc(-c2cc(O)cc(CCC3CCCCN3)c2)cc[nH]1 (stereo unspecified) |  | 0.1729%
CS(=O)(=O)NCC(=O)NCc1cnn2ccccc12 | -11.78% | 
Cc1cnccc1NCCNC(=O)[C@H]1CCC[C@H](O)C1 | -11.82% | 
O=C(O)C(F)(F)F.O=S(=O)(C1CC1)N1CCOCC2(CCN(c3ccccn3)C2)C1 (stereo unspecified) |  | -7.77%
CC(=O)c1c(C)nn(CC(=O)Nc2ccc(Br)cc2)c1C |  | 96.91%
O=C(COc1cccc(Cl)c1)N1CCOCC1c1ncon1 (stereo unspecified) |  | 37.28%

Compound | Percent Effect (50 µM) | Percent Effect (10 µM)
Cc1ccoc1C(=O)NC1CCN(Cc2ccccc2C#N)CC1 |  | -1.883%
O=C(NCc1nccs1)c1csc(NC2CC2)n1 | 6.462% | 
Cc1cc(C)n(CCC(=O)NC2C=CS(=O)(=O)C2)n1 (stereo unspecified) | -3.643% | 
CCNc1ncc2c(n1)CN(c1ccc(C)c(C)c1)C2=O |  | 51.11%
O=C(c1cc(C2CC2)n[nH]1)N1CCC2(CCCO2)CC1 | 64.63% | 
Cc1cncc(C(=O)N2CCCC2C(C)(C)O)c1 (stereo unspecified) | 98.37% | 
CC(=O)c1ccc(Br)o1 | 1.756% | 
CC1c2ccsc2CCN1CCC(=O)NC(N)=O (stereo unspecified) | -3.706% | 
CSCc1cccc(C(=O)N2CCN(CC(C)O)CC2)c1 (stereo unspecified) |  | -0.6353%
CS(=O)(=O)N1CCC(CN)C1 (stereo unspecified) | 0.02635% | 
C[C@@H]1CN(C(=O)c2ccccc2C#N)C[C@]1(C)O | 10.95% | 
CN(C)S(=O)(=O)c1ccc(-c2nc(C#N)c(NC(C)(C)C)o2)o1.Cl |  | 91.6%
CCCn1ncc(-c2ccnc(NC3CC(C)(C)NC(C)(C)C3)n2)c1C |  | 50.73%
NCC(CO)Cc1ccsc1 (stereo unspecified) | -1.079% | 
CCOc1ccc2ccccc2c1CNCC1CCNCC1.Cl.Cl |  | 68.87%
CCNc1ncc2c(n1)CN(c1cccc(OC)c1)C2=O |  | 76.16%
Brc1cc2c(cc1CN1CCCNCC1)OCO2 | -4.823% | 
O=C(NCc1n[nH]c(=O)[nH]1)C1COc2ccccc21 (stereo unspecified) | -1.703% | 
COc1c(C(=O)NCC2CCCO2)nnn1Cc1ccccc1 (stereo unspecified) |  | 62.42%
Cc1ccc(C(CCNCCN(C)C)C2CCOC(C)(C)C2)cc1.O=C(O)C(=O)O (stereo unspecified) |  | 5.223%
Cn1cc(C(O)CN)cn1 (stereo unspecified) | 1.018% | 
Cn1cc(N2CC3(CCN(Cc4nccs4)CC3)OCC2=O)cn1.O=C(O)C(F)(F)F |  | 66.73%
CC(=O)c1c[nH]c(C(=O)NCc2cccnc2)c1 | 0.2894% | 
Cc1ccc(CN(CCCn2ccnc2)Cc2ccccc2O)s1.O=C(O)CC(O)(CC(=O)O)C(=O)O |  | -8.716%
Cc1c(NC(=O)c2ccc(Br)cc2)c(C(=O)N(C)C)nn1C |  | 46.94%

Compound | Percent Effect (50 µM) | Percent Effect (10 µM)
COC(=O)c1ccc(C(=O)NC2(C#N)CCCC2)cc1 | -9.94% | 
CCn1cc(C(=O)NCc2ccc(CNC)cc2)cn1 | -1.69% | 
Cn1nccc1C(=O)NC1CCc2ccccc2OC1 (stereo unspecified) | 1.645% | 
CCNCCCC1CCNCC1 | 16.42% | 
CC1CCN(C(=O)CN2CC(c3nc(C4CC4)no3)C2)CC1.O=C(O)C(=O)O |  | -17.41%
COc1ccccc1NCC(=O)NCC(C)(O)C(C)C (stereo unspecified) | 0.7495% | 
Cc1cc(CN2CCOC(Cn3nc(C)cc3C)C2)on1 (stereo unspecified) |  | -42.92%
CC1CCC(N(C)C(=O)Cn2cccn2)CC1 (stereo unspecified) | -1.84% | 
COCCNC(=O)Nc1cc(Cl)ccc1OC | 51.47% | 
CC(O)CN(CCN)C(=O)OC(C)(C)C (stereo unspecified) | -7.411% | 
CC(C)(C)c1nccc(C2(c3ccccc3Cl)CCNCC2)n1 |  | 94.8%
CC(C)(C)CC1CCCN1S(N)(=O)=O (stereo unspecified) | -15.84% | 
COCCNC(=O)NC(C)CCc1ccc(O)cc1 (stereo unspecified) | -3.348% | 
CC(C)(CNC(=O)c1c[nH]nn1)c1cccc(F)c1 | -9.623% | 
Cc1[nH]/c(=N\C(=O)c2csc(NC3CC3)n2)sc1C |  | -0.3064%
COc1ccc(OC)c(NC(=O)N2CC(C)(OC)C2)c1 | 3.541% | 
CCc1cccc(OCC(=O)N2CCCC(n3cncn3)C2)c1 (stereo unspecified) |  | 61.63%
OCc1nnc2n1N=C(c1ccc(Cl)cc1)CS2 | -7.844% | 
COCCNc1nnc(-c2ccccn2)s1 |  | 14.66%
NC(=O)c1cccc(CN2CCc3c(ncn3C3CC3)C2)c1 |  | 83.44%
Cc1ncc(CNC(C)(C)CO)c2cc(C(=O)c3ccc(Br)cc3)oc12 |  | 20.02%
